Source: the supplement of paper PMC3545927
Some of the results follow. No count for the full screen is at hand.

Biological target: furin, P09958
Experiment: furin cleavage Z-score vs untreated control; higher = more cleavage, active = 3.5 or more, inactive = 1 or less, 8 variable residues between constant flanks
Outline: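 Reactions of 0.01 ml ran for 7.5, 15 or 30 min in 50 mM HEPES pH 7.5 with CaCl2 and NaCl, at 1:10 enzyme:substrate. In them, purified furin acted on bead-held 8-mer peptides fused to a cDNA oligonucleotide. The cleavage Z-score was obtained by lowess-adjusting log sequencing counts of released DNA against furin-free reactions and scaling by median absolute deviation.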

Chain of furin, P09958 (P09958 whole entry): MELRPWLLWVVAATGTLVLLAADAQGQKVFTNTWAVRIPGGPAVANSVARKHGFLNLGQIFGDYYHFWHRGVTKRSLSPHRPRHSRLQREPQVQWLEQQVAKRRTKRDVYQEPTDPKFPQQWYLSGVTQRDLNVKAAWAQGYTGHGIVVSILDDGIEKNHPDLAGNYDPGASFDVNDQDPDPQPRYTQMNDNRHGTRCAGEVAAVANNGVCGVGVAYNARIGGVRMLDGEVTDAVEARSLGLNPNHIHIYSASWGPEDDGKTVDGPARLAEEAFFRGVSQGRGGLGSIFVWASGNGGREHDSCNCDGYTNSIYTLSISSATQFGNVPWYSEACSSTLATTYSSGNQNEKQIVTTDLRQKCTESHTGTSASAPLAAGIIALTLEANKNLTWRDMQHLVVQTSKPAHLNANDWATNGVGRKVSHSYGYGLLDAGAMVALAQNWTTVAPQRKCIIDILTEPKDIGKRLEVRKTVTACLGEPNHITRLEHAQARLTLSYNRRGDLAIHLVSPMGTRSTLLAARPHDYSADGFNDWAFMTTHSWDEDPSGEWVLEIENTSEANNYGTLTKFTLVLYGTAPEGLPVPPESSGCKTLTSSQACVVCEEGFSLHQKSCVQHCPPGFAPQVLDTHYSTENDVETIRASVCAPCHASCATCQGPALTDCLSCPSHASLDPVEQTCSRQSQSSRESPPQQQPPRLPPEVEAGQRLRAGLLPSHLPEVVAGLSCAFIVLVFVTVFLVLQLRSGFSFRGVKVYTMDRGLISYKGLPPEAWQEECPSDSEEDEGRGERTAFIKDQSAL

Row | Sequence | furin cleavage Z-score (7.5 min) | furin cleavage Z-score (15 min) | furin cleavage Z-score (30 min)
1 | CAMGECSQHLAGNASASA [HC1696] | 2.31 | 0.612 (inactive) | 1.45
2 | CAVVCCGMSYAGNASASA [HC102] | -1.2 (inactive) | -0.443 (inactive) | -0.831 (inactive)
3 | CAGACYSIEPAGNASASA [HC1595] | -0.464 (inactive) | -0.533 (inactive) | -1.27 (inactive)
4 | CADVMEECSQAGNASASA [HC1810] | 0.0621 (inactive) | 0.463 (inactive) | -0.158 (inactive)
5 | CAEVVTSDWVAGNASASA [HC2211] | -1.36 (inactive) | -1.03 (inactive) | -1.22 (inactive)
6 | CAFLLALLSCAGNASASA [HC249] | -0.759 (inactive) | -1.73 (inactive) | -0.995 (inactive)
7 | CAHAVGIFRAAGNASASA [HC748] | -0.783 (inactive) | -0.538 (inactive) | 0.453 (inactive)
8 | CAHANRTGRAAGNASASA [FS-130] | 3.34 | 5.9 (active) | 5.93 (active)
9 | CAVVCCSPSYAGNASASA [HC2059] | 0.343 (inactive) | 0.71 (inactive) | -0.572 (inactive)
10 | CANTNGSWHLAGNASASA [HC368] | -0.455 (inactive) | 0.77 (inactive) | -0.519 (inactive)
11 | CARRQPIPKAAGNASASA [HC191] | -0.467 (inactive) | -0.696 (inactive) | -2.34 (inactive)
12 | CARKARYAIQAGNASASA [FS-1901] | 1.15 | 3.07 | 5.59 (active)
13 | CARRGRPGLKAGNASASA [FS-2066] | -0.499 (inactive) | -1.08 (inactive) | -0.201 (inactive)
14 | CAEDAASLRAAGNASASA [HC1536] | 1.18 | 0.0869 (inactive) | 0.0662 (inactive)
15 | CARDPRAAIQAGNASASA [FS-2905] | -0.00694 (inactive) | -0.144 (inactive) | 0.0435 (inactive)
16 | CARRGRAARHAGNASASA [FS-1609] | 7.16 (active) | 6.27 (active) | 7.79 (active)
17 | CARRKRYAEHAGNASASA [FS-3056] | 8.67 (active) | 11.2 (active) | 9.71 (active)
18 | CARRGRAGSDAGNASASA [FS-2065] | -0.603 (inactive) | -0.507 (inactive) | -0.432 (inactive)
19 | CARKARWLRAAGNASASA [FS-2262] | 8.22 (active) | 9.39 (active) | 8.11 (active)
20 | CAVVCCSMSAAGNASASA [HC2083] | 0.0703 (inactive) | -1.17 (inactive) | -0.85 (inactive)
21 | CAGGWVAAQLAGNASASA [HC1067] | -0.864 (inactive) | -1.6 (inactive) | 0.105 (inactive)
22 | CAVVVATDALAGNASASA [HC877] | -0.345 (inactive) | -0.967 (inactive) | -0.904 (inactive)
23 | CARRKRKVLHAGNASASA [FS-2515] | 1.78 | 1.49 | 4.34 (active)

Row | Sequence | furin cleavage Z-score (7.5 min) | furin cleavage Z-score (15 min) | furin cleavage Z-score (30 min)
24 | CAREIRSEEPAGNASASA [FS-2005] | 0.429 (inactive) | -0.412 (inactive) | -0.762 (inactive)
25 | CARVQRMAEHAGNASASA [FS-2841] | 2.56 | 3.98 (active) | 4.15 (active)
26 | CARRKRCMRHAGNASASA [FS-2295] | 6.23 (active) | 8.55 (active) | 6.72 (active)
27 | CARCRKSCEHAGNASASA [FS-1997] | -0.455 (inactive) | -0.923 (inactive) | 0.798 (inactive)
28 | CARRKRYAIQAGNASASA [FU8] | 8.03 (active) | 11.3 (active) | 11.2 (active)
29 | CARRKRYAIQAGNASASA [FS-3205] | 8.13 (active) | 11.7 (active) | 10.8 (active)
30 | CARRKRKKKHAGNASASA [FS-1777] | -0.226 (inactive) | 0.662 (inactive) | 2.03
31 | CAEVATSTWVAGNASASA [HC2183] | -1.15 (inactive) | -1.35 (inactive) | -0.393 (inactive)
32 | CASTPCSQHLAGNASASA [HC2542] | -0.0132 (inactive) | 0.861 (inactive) | 2.13
33 | CAITLTHPVTAGNASASA [HC978] | -0.565 (inactive) | -1.36 (inactive) | -0.511 (inactive)
34 | CACVVTSTWVAGNASASA [HC2160] | -0.122 (inactive) | 1.54 | -0.488 (inactive)
35 | CARERKAGCKAGNASASA [DV2] | 0.35 (inactive) | 1.62 | 2.14
36 | CAMEEYSQHLAGNASASA [HC17] | -0.583 (inactive) | 0.186 (inactive) | 0.59 (inactive)
37 | CASVLCECYDAGNASASA [HC918] | -0.934 (inactive) | -1.47 (inactive) | -0.91 (inactive)
38 | CARRKRKKEVAGNASASA [FS-2296] | 1.16 | -1.15 (inactive) | 1.21
39 | CARKARSYIKAGNASASA [FS-2340] | -0.0545 (inactive) | 0.583 (inactive) | 3.72 (active)
40 | CARKAVTHINAGNASASA [HC1427] | -0.202 (inactive) | -1.07 (inactive) | 0.0109 (inactive)
41 | CARRKRYISQAGNASASA [FS-1780] | 6.79 (active) | 7.45 (active) | 9.13 (active)
42 | CARKARMLYQAGNASASA [FS-2685] | 1.39 | 5.49 (active) | 5 (active)
43 | CARKARIISQAGNASASA [FS-3157] | 1.75 | -1.95 (inactive) | -0.675 (inactive)
44 | CARRKRHSEHAGNASASA [FS-3166] | 10.5 (active) | 10.9 (active) | 8.79 (active)
45 | CANTLTCYIKAGNASASA [HC1516] | -0.56 (inactive) | -0.15 (inactive) | -0.828 (inactive)
